# Experimental data from ChEMBL document CHEMBL1961873, “Compounds: GSK PKIS; Assays: Nanosyn kinase panel” (2012).
# Molecular target: Proto-oncogene tyrosine-protein kinase Src (Homo sapiens) (UniProt P12931)
# Conditions: at 0.1 µM
# Sequence of Proto-oncogene tyrosine-protein kinase Src (Homo sapiens) (P12931 2-536 limits assumed): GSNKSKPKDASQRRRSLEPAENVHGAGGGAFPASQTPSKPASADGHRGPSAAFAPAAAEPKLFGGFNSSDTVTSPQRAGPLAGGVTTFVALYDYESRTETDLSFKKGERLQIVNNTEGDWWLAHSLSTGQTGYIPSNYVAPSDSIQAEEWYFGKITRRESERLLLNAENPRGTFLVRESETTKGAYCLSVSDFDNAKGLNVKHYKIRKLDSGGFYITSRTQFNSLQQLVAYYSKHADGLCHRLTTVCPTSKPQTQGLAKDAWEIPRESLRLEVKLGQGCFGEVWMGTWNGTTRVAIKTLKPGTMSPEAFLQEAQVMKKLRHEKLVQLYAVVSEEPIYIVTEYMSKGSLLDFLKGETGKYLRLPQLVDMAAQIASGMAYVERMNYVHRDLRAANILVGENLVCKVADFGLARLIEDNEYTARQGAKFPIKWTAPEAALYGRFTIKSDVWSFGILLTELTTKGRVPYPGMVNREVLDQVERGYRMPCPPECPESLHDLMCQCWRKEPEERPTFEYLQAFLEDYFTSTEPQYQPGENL
row,SMILES,inhibition [%]
1,Nc1ncnc2occ(-c3ccc(NC(=O)Nc4cc(C(F)(F)F)cc(C(F)(F)F)c4)cc3)c12,-4.73
2,CCn1c(-c2nonc2N)nc2c(N3CCCC3)nccc21,-2.23
3,CCn1c(-c2nonc2N)nc2cnc(Oc3cccc(NC(=O)c4ccc(OCCN5CCOCC5)cc4)c3)cc21,3.92
4,COc1ccccc1Nc1ncc(-c2ccccc2)o1,8.59
5,Cc1cccc(-c2n[nH]cc2-c2ccc3ncccc3n2)n1,2.63
6,CC1=C(C(=O)Nc2ccc3[nH]ncc3c2)C(c2ccc(F)cc2)NC(=O)N1 (stereo not drawn),-8.18
7,CCCN1CCC=C(c2ccc(Nc3nc(Nc4ccccc4C(N)=O)c4cc[nH]c4n3)c(C)c2)C1,8.87
8,CS(=O)(=O)Nc1ccc(N/C=C2\C(=O)Nc3ccccc32)cc1,-2.8
9,CCN1CCC(CC(=O)Nc2n[nH]c3nc(-c4cccs4)c(Br)cc23)CC1,15.4
10,CS(=O)(=O)CCNCc1ccc(-c2ccc3ncnc(Nc4ccc(OCc5cccc(F)c5)c(C(F)(F)F)c4)c3c2)o1,-1.31
11,COc1ccc(-c2nn3ncccc3c2-c2ccnc(Nc3ccc(Cl)c(C(F)(F)F)c3)n2)cc1,1.05
12,c1cnn2ncc(-c3ccnc(Nc4ccc5c(c4)OCCO5)n3)c2c1,-0.83
13,CCn1c(-c2nonc2N)nc2cncc(C(=O)N3CC[C@H](N)C3)c21,-1.35
14,NCc1ccc(-c2nc(-c3ccc(Cl)c(O)c3)c(-c3ccncc3)[nH]2)cc1,19.8
15,COc1cc2ncn(-c3cc(OCc4ccccc4C(F)(F)F)c(C(N)=O)s3)c2cc1OC,8.15
16,COc1ccc(-c2ccncc2)cc1C(N)=O,11.3
17,Cc1cc(O)cc(C)c1/C=C/c1cncc(-c2nn[nH]n2)c1,11.4

row,SMILES,inhibition [%]
1,Nc1nc(-c2ccc3c(c2)C(=Cc2cc(Br)c(O)c(Br)c2)C(=O)N3)cs1,0.53
2,COc1cccc(-n2ncc3c(N/N=C/c4cccc(F)c4)ncnc32)c1,0.4
3,COC(=O)Nc1nc2cc(Oc3ccc(NC(=O)Nc4cccc(C(=O)O)c4)cc3)ccc2[nH]1,1.83
4,Cc1nn(C)c2cc(N(C)c3ccnc(Nc4cccc(S(N)(=O)=O)c4)n3)ccc12,11.1
5,COc1cc2ncn(-c3cc(OCc4ccccc4Cl)c(C(N)=O)s3)c2cc1OC,20.5
6,CC(=O)Nc1cccc(C#Cc2cncnc2Nc2ccc(OCc3cccc(F)c3)c(Cl)c2)n1,2.96
7,COc1ccc(COc2ccc(Cc3cnc(N)nc3N)cc2OC)cc1,3.77
8,Nc1nc(-c2ccccn2)c(-c2ccc3ncccc3n2)s1,0.7
9,CC1=C(C(=O)Nc2ccc3[nH]ncc3c2)C(c2ccc3ccccc3c2)CC(=O)N1 (stereo not drawn),13
10,Cn1cc(C=C2C(=O)Nc3cccnc32)c2ccccc21,12.8
11,COc1ccc(-c2coc3ncnc(N)c23)cc1,5.47
12,CS(=O)(=O)CCNCc1nc(-c2ccc3ncnc(Nc4ccc(F)c(Cl)c4)c3c2)cs1,8.61
13,O=C1Nc2ccc(C(=O)c3ccco3)cc2C1=Cc1cc(Cl)c(O)c(Cl)c1,3.8
14,COc1cc2ncn(-c3cc(O[C@H](C)c4ccccc4Cl)c(C(N)=O)s3)c2cc1OC,7.81
15,CS(=O)(=O)CCN(CC#N)Cc1ccc(-c2ccc3ncnc(Nc4ccc(OCc5cccc(F)c5)c(Cl)c4)c3c2)o1,3.38
16,CC(C)=Cc1cccc2c1/C(=N/Nc1ccc(S(N)(=O)=O)cc1)C(=O)N2,10.8
17,CCn1c(-c2nonc2N)nc2c(C#CC(C)(C)O)nc(OC[C@@H](N)c3ccccc3)cc21,2.45

# Molecular target: Proto-oncogene tyrosine-protein kinase Src (Homo sapiens) (UniProt P12931)
# Conditions: at 1 µM
row,SMILES,inhibition [%]
1,Nc1ncnc2occ(-c3ccc(NC(=O)Nc4cc(C(F)(F)F)cc(C(F)(F)F)c4)cc3)c12,24.4
2,CCn1c(-c2nonc2N)nc2c(N3CCCC3)nccc21,-2.52
3,CCn1c(-c2nonc2N)nc2cnc(Oc3cccc(NC(=O)c4ccc(OCCN5CCOCC5)cc4)c3)cc21,7.72
4,COc1ccccc1Nc1ncc(-c2ccccc2)o1,11.2
5,Cc1cccc(-c2n[nH]cc2-c2ccc3ncccc3n2)n1,3.67
6,CC1=C(C(=O)Nc2ccc3[nH]ncc3c2)C(c2ccc(F)cc2)NC(=O)N1 (stereo not drawn),4.28
7,CCCN1CCC=C(c2ccc(Nc3nc(Nc4ccccc4C(N)=O)c4cc[nH]c4n3)c(C)c2)C1,17.4
8,CS(=O)(=O)Nc1ccc(N/C=C2\C(=O)Nc3ccccc32)cc1,8.01
9,CCN1CCC(CC(=O)Nc2n[nH]c3nc(-c4cccs4)c(Br)cc23)CC1,-4.33
10,CS(=O)(=O)CCNCc1ccc(-c2ccc3ncnc(Nc4ccc(OCc5cccc(F)c5)c(C(F)(F)F)c4)c3c2)o1,8.28
11,COc1ccc(-c2nn3ncccc3c2-c2ccnc(Nc3ccc(Cl)c(C(F)(F)F)c3)n2)cc1,9.68
12,c1cnn2ncc(-c3ccnc(Nc4ccc5c(c4)OCCO5)n3)c2c1,32.3
13,CCn1c(-c2nonc2N)nc2cncc(C(=O)N3CC[C@H](N)C3)c21,7.23
14,NCc1ccc(-c2nc(-c3ccc(Cl)c(O)c3)c(-c3ccncc3)[nH]2)cc1,63.3
15,COc1cc2ncn(-c3cc(OCc4ccccc4C(F)(F)F)c(C(N)=O)s3)c2cc1OC,21.2
16,COc1ccc(-c2ccncc2)cc1C(N)=O,12.4
17,Cc1cc(O)cc(C)c1/C=C/c1cncc(-c2nn[nH]n2)c1,69.4

row,SMILES,inhibition [%]
1,Nc1nc(-c2ccc3c(c2)C(=Cc2cc(Br)c(O)c(Br)c2)C(=O)N3)cs1,-0.25
2,COc1cccc(-n2ncc3c(N/N=C/c4cccc(F)c4)ncnc32)c1,57.2
3,COC(=O)Nc1nc2cc(Oc3ccc(NC(=O)Nc4cccc(C(=O)O)c4)cc3)ccc2[nH]1,7.71
4,Cc1nn(C)c2cc(N(C)c3ccnc(Nc4cccc(S(N)(=O)=O)c4)n3)ccc12,49.5
5,COc1cc2ncn(-c3cc(OCc4ccccc4Cl)c(C(N)=O)s3)c2cc1OC,20.9
6,CC(=O)Nc1cccc(C#Cc2cncnc2Nc2ccc(OCc3cccc(F)c3)c(Cl)c2)n1,0.48
7,COc1ccc(COc2ccc(Cc3cnc(N)nc3N)cc2OC)cc1,1.97
8,Nc1nc(-c2ccccn2)c(-c2ccc3ncccc3n2)s1,7.78
9,CC1=C(C(=O)Nc2ccc3[nH]ncc3c2)C(c2ccc3ccccc3c2)CC(=O)N1 (stereo not drawn),64.9
10,Cn1cc(C=C2C(=O)Nc3cccnc32)c2ccccc21,42.2
11,COc1ccc(-c2coc3ncnc(N)c23)cc1,8.84
12,CS(=O)(=O)CCNCc1nc(-c2ccc3ncnc(Nc4ccc(F)c(Cl)c4)c3c2)cs1,9.31
13,O=C1Nc2ccc(C(=O)c3ccco3)cc2C1=Cc1cc(Cl)c(O)c(Cl)c1,15.5
14,COc1cc2ncn(-c3cc(O[C@H](C)c4ccccc4Cl)c(C(N)=O)s3)c2cc1OC,40.7
15,CS(=O)(=O)CCN(CC#N)Cc1ccc(-c2ccc3ncnc(Nc4ccc(OCc5cccc(F)c5)c(Cl)c4)c3c2)o1,4.01
16,CC(C)=Cc1cccc2c1/C(=N/Nc1ccc(S(N)(=O)=O)cc1)C(=O)N2,46.4
17,CCn1c(-c2nonc2N)nc2c(C#CC(C)(C)O)nc(OC[C@@H](N)c3ccccc3)cc21,0.1
